These results are taken from the antibiotic and cytotoxicity screens of Wong et al. (2023).

Screen size: about 39,000 compounds; about 3,300 (8.5%) were called active. The full list was thinned out, with actives kept by preference.

The assay concerns HepG2. Put plainly: cytotoxicity call (relative viability < 0.9). The settings on record: 10 µM.
For `COc1ccc(NC(=O)O[C@H]2[C@@H]3OC(=O)[C@H](Cc4cccc(Br)c4)C/C=C/C[C@@H](Cc4cccc(Br)c4)C(=O)O[C@H]3[C@@H](OC)O[C@@H]2CO)cc1`, the cytotoxicity call was “inactive”. Next, `COc1ccc(S(=O)(=O)Nc2ccc3c(c2)C(=O)N([C@H](C)CO)C[C@H](C)[C@H](CN(C)Cc2ccc(Oc4ccccc4)cc2)O3)cc1`: “inactive”; `C[C@H](CO)N1C[C@H](C)[C@@H](CN(C)Cc2ccc(-c3ccccc3)cc2)Oc2c(NS(=O)(=O)c3cccs3)cccc2C1=O`: “inactive”; `Nc1ncnc(NC[C@H]2CCCO2)c1[N+](=O)[O-]`: “inactive”. Next, `Cc1noc(C)c1NC(=O)N[C@@H]1CC[C@H](CC(=O)NCCCN(C)C)O[C@H]1CO`: “inactive”; `COc1ccc(CN(C)C[C@H]2Oc3ccc(NS(=O)(=O)c4c(C)noc4C)cc3CC(=O)N([C@H](C)CO)C[C@H]2C)cc1`: “inactive”; `O=C(C[C@H]1CC[C@H](NS(=O)(=O)c2ccc(F)cc2)[C@@H](CO)O1)NCc1ccc(Cl)c(Cl)c1`: “inactive”. The value for `O=C(C[C@H]1C[C@@H]2c3cc(NC(=O)Nc4ccc(C(F)(F)F)cc4)ccc3O[C@@H]2[C@@H](CO)O1)NC1CCCCC1` was “inactive”; that for `C=CC[C@H](CC(=O)NCCO)C(=O)N[C@H](COC(=O)[C@@H](CC=C)CC(=O)OC(C)(C)C)c1ccccc1` was “inactive”.

Regarding `C[C@H](CO)N1C[C@H](C)[C@@H](CN(C)C(=O)NC2CCCCC2)OCCCC[C@H](C)Oc2ccc(NS(=O)(=O)c3cccs3)cc2C1=O`, the cytotoxicity call was “inactive”. Consider `C[C@@H]1CN([C@H](C)CO)C(=O)Cc2cc(NS(=O)(=O)c3cccs3)ccc2O[C@@H]1CN(C)S(=O)(=O)c1ccc(F)cc1`, for which the cytotoxicity call was “inactive”. Next, `NNS(=O)(=O)c1ccc(Cl)cc1`: “inactive”; `C[C@@H]1CN([C@H](C)CO)C(=O)CCCn2cc(nn2)CO[C@H]1CN(C)S(=O)(=O)c1ccc(Oc2ccccc2)cc1`: “inactive”. For the compound `C[C@H](CO)N1C[C@H](C)[C@@H](CN(C)Cc2ccc(Oc3ccccc3)cc2)Oc2ccc(NS(=O)(=O)c3ccc(Cl)cc3)cc2CC1=O`, the cytotoxicity call was “inactive”. As to `C[C@@H]1CCCCO[C@@H](CN(C)Cc2ccc(C(F)(F)F)cc2)[C@@H](C)CN([C@H](C)CO)C(=O)c2cc(NC(=O)Nc3ccc4c(c3)OCO4)ccc2O1`, the cytotoxicity call was “inactive”. Next, `C[C@@H]1CN([C@H](C)CO)S(=O)(=O)c2ccc(-c3ccc(C(=O)N(C)C)cc3)cc2O[C@H]1CN(C)C(=O)Cc1ccccn1`: “inactive”; `C[C@H](CO)N1C[C@H](C)[C@H](CN(C)Cc2ccc(C(F)(F)F)cc2)OCCCC[C@H](C)Oc2ccc(NS(=O)(=O)c3ccccc3)cc2C1=O`: “active”.
